tim23-1 inh = growth inhibitors of tim23-1 mutant yeast | S. cerevisiae tim23-1 growth, BacTiter-Glo luminescence, 24 h | inhibition, % at 20 µM | 1.3% of 330,000 active | AID 463212;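 active = growth inhibition of the mutant yeast at or above 50%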;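 also: temperature-sensitive mutant grown at 25 °C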
SKKanGAS inh = blocks kanamycin growth of S. pyogenes SKKanGAS strain. 1.3% of 300,000 active. BacTiter-Glo, 6 h. inhibition, % at 7.5 µM;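 active = mean replicate score, as percent of positive control median, at least 50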;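 also: strain carries kanamycin resistance gene driven by streptokinase promoter and grows in 40 µg/ml kanamycin; loss of luminescence reflects streptokinase promoter inhibition or plain growth inhibition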
PfHsp90 yeast 2 = reduces growth (ATP signal) of yeast expressing P. falciparum Hsp90; inhibition, % at 9.4 µM; 0.32% of 310,000 active; S. cerevisiae expressing PfHsp90, BacTiter-Glo ATP, 48 h; yeast lacking PDR1 and PDR3 efflux regulators;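 active = every replicate shows inhibition above about 80%, whatever the replicate mean, limit read from the data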
V-ATPase pHluor = yeast V-ATPase proton transport regulation by pHLuorin. S. cerevisiae, pHLuorin cytosolic pH fluorescence. response, % at 10 µM. 0.37% of 350,000 active; in the data active = response mostly above about 7.3%, no sharp cut-off; inactive = mostly below about 5.4%; also: actives read high
TIM10 inh = TIM10 yeast growth inhibition. S. cerevisiae TIM10 strain growth, BacTiter-Glo luminescence, 24 h. inhibition, % at 10 µM. 1.4% of 330,000 active. AID 463195;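 active = inhibition of 40% or more at the single tested concentration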;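 also: wild-type TIM10 isogenic control strain grown at permissive 25 °C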
tim10-1 inh = inhibits growth of tim10-1 mutant yeast. S. cerevisiae tim10-1 ts strain growth, BacTiter-Glo, 24 h. inhibition, % at 20 µM. 2.2% of 330,000 active. AID 463190;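 active = inhibition of at least 40%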;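 also: mutant grown at 25 °C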
tim10-1 confirm = confirmation of tim10-1 mutant yeast growth inhibitors; shares compounds with tim10-1 inh; S. cerevisiae tim10-1 ts strain growth, BacTiter-Glo, 24 h; inhibition, % at 20 µM; 56% of 7,400 active;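 active = inhibition of yeast growth at or above a set limit in either of two repeat tests at 20 µM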;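 also: tim10-1 mutant grown at permissive 25 °C to find synthetic lethal compounds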
Numbers stand for hits; 0 = inactive; - = not tested or not shown. Hits are enriched below; roughly 4.6% of the tested compounds scored in any of these assays.

SMILES | tim23-1 inh | SKKanGAS inh | PfHsp90 yeast 2 | V-ATPase pHluor | TIM10 inh | tim10-1 inh | tim10-1 confirm
Cc1nc2ccccc2c2oc(C(=O)N3CCN(C(=O)c4ccco4)CC3)cc12 | 0 | 0 | 0 | 0 | 0 | 0 | -
Cc1ccc(NC(=S)Nc2ccc(Cl)c(Cl)c2)c(OC(F)F)c1 | 0 | 0 | 0 | 0 | 0 | 61 | 38
CCN(C[C@H]1N[C@@](CC)(C(=O)OC)[C@H]2C(=O)N(Cc3ccccc3)C(=O)[C@@H]12)C(=O)c1ccccc1 | 0 | - | 0 | 0 | 0 | 0 | -
COc1ccc2c(c1)C(c1ccccc1)=NNC(c1ccco1)=N2 | 0 | 0 | 0 | 0 | 0 | 0 | -
CC(=O)Oc1ccc(N(C(C)=O)S(=O)(=O)c2ccc(C)c([N+](=O)[O-])c2)cc1 | 0 | 0 | 0 | 0 | 0 | 0 | -
CCn1ncc([N+](=O)[O-])c1C(=O)Nc1c(C)cccc1C | 0 | 0 | 0 | 0 | 0 | 0 | -
Cn1ncc2c(Nc3ccc(Br)cc3)nc(Nc3ccc(Br)cc3)nc21 | 0 | 106.0 | 0 | 0 | 0 | 56.8 | 28.4
C#CCOCCOCCOCCNc1nc(N2CCN(C(=O)CCCCCCCCCCNC(=O)[C@H](CCCCN)n3cc(CCO)nn3)CC2)nc(N2CCN(C(=O)CCCCCCCCCCNC(=O)[C@H](CCCN=C(N)N)n3cc(C[C@@H](C)CC)nn3)CC2)n1 | 0 | - | 0 | 0 | 0 | 42.2 | 0
NS(=O)(=O)c1cc(C(=O)N2CCc3ccccc32)c(Cl)cc1Cl | 0 | 0 | 0 | 0 | 0 | 0 | -
Cc1ccc2nc(NCCCO)nc(-c3ccccc3)c2c1 | 0 | 0 | 0 | 0 | 0 | 0 | -
COCCN(C(=O)COC(=O)CCC(=O)c1cccs1)c1c(N)n(Cc2ccccc2)c(=O)[nH]c1=O | 0 | 0 | 0 | 0 | 0 | 0 | -
O=[N+]([O-])c1ccc2oc(C(O)c3cccc(Cl)c3)cc2c1 (stereo not drawn) | 0 | 0 | 0 | 0 | 0 | 43.8 | 43.0
O=C1C(c2ccccc2)C2C=CC(C2)N1O (stereo not drawn) | - | - | 0 | 0 | - | - | -
COc1cc2ccccc2cc1C(=O)N(CCN(C)C)c1nc2ccc(Br)cc2s1 | 0 | 0 | 0 | 0 | 0 | 54 | 0
Cc1ccc(C(=O)N2CCCC(Nc3ccc(F)cc3)C2)cc1C (stereo not drawn) | 0 | 0 | 0 | 0 | 0 | 0 | -
OCCCNc1nc(-c2ccccc2)c2cc(Br)ccc2n1 | 0 | 0 | 0 | 0 | 0 | 48 | 36
O=C(COc1ccccc1)NCC(c1ccco1)N1CCN(c2ccc(F)cc2)CC1 (stereo not drawn) | 0 | 0 | - | 0 | 0 | 41 | 0
Cc1ccc(NC(=O)COc2ccc(N(C)C(=O)C(C)(C)C)cc2)cc1S(=O)(=O)N1CCCCC1 | 0 | - | 0 | 0 | 0 | 0 | -
O=C(O)CCCC(=O)NNc1nc(-c2ccccc2)c2cc(Cl)ccc2n1 | 0 | 0 | 0 | 0 | 0 | 0 | -
COc1cc(/C=C/C(=O)c2ccc(O)cc2)ccc1OCC#N | 0 | 0 | 0 | 0 | 0 | 0 | -
CCN(CC)CCCNC(=O)CCc1c(C)n(CC)c2cc(-c3ccccc3OC)nn2c1=O | 0 | 0 | 0 | 0 | 0 | 0 | -
Cc1c(C(=N)C(C#N)C#N)c(=N)oc2c1ccc1ccccc12 | 0 | 0 | 0 | 0 | 0 | 41 | 0
Cc1ccc(-c2nn(-c3ccccc3)cc2C(N)=O)o1 | 0 | 0 | 0 | 0 | 0 | 0 | -
O=C(c1ccc(S(=O)(=O)Cc2ccccc2Cl)c([N+](=O)[O-])c1)N1CCN(c2ccccn2)CC1 | 0 | 0 | 0 | 0 | 0 | 52 | 39
COc1ccc(CNC(=O)C2CCC(CNc3nc(=S)[nH]c4ccccc34)CC2)cc1 (stereo not drawn) | 0 | 0 | - | - | 0 | 0 | -
C/C(=N\NC(=O)C1=NNC(=O)C1C)c1cccs1 (stereo not drawn) | 0 | 0 | 0 | 0 | 0 | 0 | -
COc1ccc(Cl)c2c1[nH]c1nc(SCc3ccccn3)nnc12 | 0 | 0 | 0 | 0 | 0 | 42.3 | 0
O=S(=O)(Nc1cccc2cccnc12)c1ccc(S(=O)(=O)N2CCCC2)cc1 | 0 | 0 | 0 | 0 | 0 | 50 | 39
COCCN(Cc1ccccc1)C(=S)Nc1ccc(OC(F)F)cc1 | 0 | 0 | 0 | 0 | 0 | 43 | 0
CCCCCCCCC(=O)O | 0 | 0 | - | - | 0 | 45 | 0

Assay outcomes deposited in PubChem BioAssay by several laboratories.
